The values below come from PubChem BioAssay (NCATS).

Experiment [1] can be described thus: Primary qHTS for inhibitors of nuclear receptor binding SET domain protein 2 (NSD2) in an isogenic RCH-ACV NSD2 p.E1099K mutant (9B) (AID 1645876). (qHTS replaces the single test concentration by a dilution series.)
Experiment [2] in a line: Primary qHTS for inhibitors of nuclear receptor binding SET domain protein 2 (NSD2) in an RCH-ACV wild type WT cells (2C) (AID 1645877).

Inconclusive results are not listed. A number with no mark means an inactive call. Active and inactive are the calls of the source. Calls come from the whole dose curve; as a rule, active = well fitted curve in the direction sought with a large enough effect; inconclusive = small, poorly fitted or top-dose-only effect, or another doubt; inactive = no such curve, though single readings can be large; an effect the other way counts as inactive or inconclusive. Where a SMILES comes first, the peptide text is derived from it. Bridges are numbered along the chain shown (N, C = ends). [ ]: non-standard residue; d: D form. NMeY = CN[CH](Cc1ccc(O)cc1)C(=O)O
% is set by controls: 0 for no effect and ±100 for the full control effect; potency is the fitted concentration of half-maximal effect.
Note: nearly all actives have a fitted effect of over 70% in size.

In the case of `COC1CC(OC2CCC3(C)C(=CCC4C3C(OC(C)=O)C(OC(=O)/C=C/c3ccccc3)C3(C)C(C(C)O)CCC43O)C2)OC(C)C1OC1CC(OC)C(OC2OC(C)C(OC3OC(CO)C(O)C(O)C3O)C(OC)C2O)C(C)O1` (configuration not stated), the activity change, negative = viability loss in experiment [1] is -12.2% [at 9.23 µM]. Moreover, in experiment [2], the activity change, negative = cell killing is -17.6% [at 9.23 µM].

As to `CC1=C(C)C(=O)OC(C(C)C2CCC3C4C5OC5C5(O)CC(OC6OC(CO)C(OC7OC(C)C(O)C(O)C7O)C(O)C6O)CC(O)C5(C)C4CCC23C)C1` (configuration not stated), the Potency entry in experiment [1] and in experiment [2] was “inactive” each time.

As to `C[C@H](Nc1ncnc2nc[nH]c12)c1cc2ccc(F)cc2nc1-c1ccccn1`, the Potency in experiment [1] is 833 nM (active); in experiment [2], 1180 nM (active).

Regarding `CCC1C(=O)OC23C=C[C@@H]4C(C(=O)O)=CO[C@H](O[C@@H]12)[C@@H]43` (some centres not stated), the Potency in experiment [1] is 25800 nM (active); in experiment [2], 18300 nM (active).

As to `CC1OC(OCC2OC(OC3CCC4(C)C(CCC5(C)C4CC=C4C6CC(C)(C)CCC6(C(=O)OC6OC(CO)C(O)C(O)C6O)CCC45C)C3(C)CO)C(O)C(O)C2O)C(O)C(O)C1O` (configuration not stated), in experiment [1], the activity change, negative = viability loss is 3.81% [at 9.23 µM]. Also, in experiment [2], the activity change, negative = cell killing is -0.623% [at 9.23 µM].

In the case of `C=C1CC[C@@H]2[C@@](C)(CO[C@@H]3O[C@H](CO)C(O)[C@H](O)C3O)[C@H](O)CC[C@@]2(C)[C@@H]1CC/C(C)=C/CO` (some centres not stated), the activity change, negative = viability loss in experiment [1] was 3.18% [at 9.23 µM]. Further, in experiment [2], the activity change, negative = cell killing was -1.61% [at 9.23 µM].

As for `CC(C)(O)CC(CO)NC(=O)CC(O)CC(=O)Cc1ccccc1` (configuration not stated), the Potency result in experiment [1] and in experiment [2] was “inactive” throughout.

Regarding `CCC(C)C1NC(=O)C2CCCN2C(=O)C(NC(C)=O)C(C)OC(=O)C(Cc2ccc(OC)cc2)N(C)C(=O)C2CCCN2C(=O)C(C(C)C)NC1=O` (configuration not stated) (Ac-TPIVP[NMeY](Me); ester 1-C; configuration not given here), the Potency entry in experiment [1] and in experiment [2] was “inactive” in each case.

With `Nc1ncnc2c1ncn2CCNCCCCCO`, the Potency entry in experiment [1] and in experiment [2] was “inactive” in each case.

Take `CC(=O)O[C@H]1[C@@H](O)[C@H](O[C@H]2[C@@H]3C=CO[C@@H](O[C@H]4O[C@@H](CO)[C@H](O)[C@@H](O)[C@@H]4O)[C@@H]3[C@@]3(CO)O[C@@H]23)O[C@@H](C)[C@@H]1OC(=O)/C=C/c1ccccc1`: the Potency entry in experiment [1] and in experiment [2] was “inactive” throughout.

As to `CC(O)/C=C/C1C(C)C(O[C@@H]2O[C@H](CO)[C@@H](O)[C@H](O)[C@H]2O)C(O)CC1(C)C` (some centres not stated), the Potency result in experiment [1] and in experiment [2] was “inactive” each time.

Regarding `CCC(C)C(=O)OC1CC(O)C23C4OCC5(C(O)CC2C1(C)C(O)O4)C3C(=O)CC1(C)C(c2ccoc2)CC2OC215` (configuration not stated), the Potency in experiment [1] is 399 nM (active); in experiment [2], 126 nM (active).

On to `CC(C)S(=O)(=O)NC[C@H](C)c1ccc(NC(=O)c2cc(F)cc(F)c2)cc1`, for which the Potency entry in experiment [1] and in experiment [2] was “inactive” each time.

Turning to `OCCc1ccc(O[C@@H]2O[C@H](CO)[C@@H](O)[C@H](O)[C@H]2O)cc1`, the Potency result in experiment [1] and in experiment [2] was “inactive” in each case.

On to `O=C(/C=C\n1cnc(-c2cc(C(F)(F)F)cc(C(F)(F)F)c2)n1)N1CC(F)(F)C1`, for which the Potency in experiment [1] was 934 nM (active); in experiment [2], 833 nM (active).

With `CC1=C2C3OC(=O)C(C)C3(O)CCC2(C)CCC1O` (configuration not stated), the Potency result in experiment [1] and in experiment [2] was “inactive” each time.

For the molecule `O=C(/C=C/c1ccc(O)cc1)OC1[C@H](O)CC(O)(C(=O)O)C[C@H]1O` (some centres not stated), the Potency entry in experiment [1] and in experiment [2] was “inactive” throughout.

For `COC(=O)C[C@H]1[C@]2(C)C3=C(C)[C@H](c4ccoc4)C[C@H]3O[C@@H]2[C@H](OC(C)=O)C2[C@](C)(C(=O)OC)C=CC(=O)[C@@]21C` (some centres not stated), the Potency result in experiment [1] and in experiment [2] was “inactive” each time.

Turning to `C[C@@H]1CC[C@]2(C(=O)O)CC[C@]3(C)C(=CCC4[C@@]5(C)C[C@@H](O)[C@H](O)[C@@](C)(CO)C5CC[C@]43C)C2[C@]1(C)O` (some centres not stated), the Potency entry in experiment [1] and in experiment [2] was “inactive” each time.

For the molecule `FC(F)(F)c1ccc(Nc2nc(-c3c(C(F)(F)F)nc4ccccn34)cs2)cc1`, the Potency was 417 nM (active) in experiment [1] and 372 nM (active) in experiment [2].

With `CC1(C)CCCC2(C)C1CC=C1C(=O)OC(O)C12O` (configuration not stated), the Potency result in experiment [1] and in experiment [2] was “inactive” each time.

Consider `CC(C)=CCC[C@](C)(O)[C@H]1CC[C@]2(C)[C@@H]1[C@H](O)CC1[C@@]3(C)CC[C@H](O)C(C)(C)[C@@H]3[C@@H](O[C@@H]3O[C@H](CO)[C@@H](O)[C@H](O)[C@H]3O[C@@H]3O[C@H](CO)[C@@H](O)[C@H](O)[C@H]3O)C[C@]12C` (some centres not stated), for which the Potency result in experiment [1] and in experiment [2] was “inactive” in each case.

In the case of `C[C@@H]1CC[C@]2(C(=O)O)CC[C@]3(C)C(=CCC4[C@@]5(C)CC[C@H](O)C(C)(C)C5C(O)C[C@]43C)[C@@H]2[C@]1(C)O` (some centres not stated), the Potency entry in experiment [1] and in experiment [2] was “inactive” throughout.

For `Cc1cc(C)cc(C(=O)NOCCCCCC(=O)NO)c1`, the figures for the Potency in experiment [1] and in experiment [2] were 515 nM (active) and 409 nM (active), respectively.

For the molecule `Clc1cc2c(NC3CCCC3)nnc(-c3ccncc3)c2cc1Cl`, the Potency result in experiment [1] and in experiment [2] was “inactive” in each case.

With `CC(O)CCC1C(CO[C@@H]2O[C@H](CO)[C@@H](O)[C@H](O)[C@H]2O)CC(O)CC1(C)C` (some centres not stated), the Potency result in experiment [1] and in experiment [2] was “inactive” in each case.
